High-throughput results: PubChem, University of Pittsburgh Molecular Library Screening Center
Shown is part of a subset that was picked to be rich in hits.
HIV RNase H inh-1: inhibitors of HIV-1 reverse transcriptase RNase H. 65,000 tested, 1.9% active. inhibition, % at 10 µM. P04585. RT-RNase H RNA/DNA duplex cleavage, fluorescence; in the data active = inhibition above about 50%
HIV RNase H inh-2: confirmation of HIV-1 reverse transcriptase RNase H inhibitors; shares compounds with HIV RNase H inh-1; Recombinant RT RNase H, fluorescent RNA/DNA duplex cleavage; inhibition, % at 10 µM; 1,000 tested, 39% active; in the data active = inhibition above about 48%
Large screens that a line does not name were inactive (follow-up assays come after a bar, where shown).

CC(C)c1nnc(NC(=O)c2c(O)c3cccc4c3n(c2=O)CCC4)s1	HIV RNase H inh-1 77 | HIV RNase H inh-2 73
CCN1CCN(c2nc(C)nc3c2sc(=S)n3C)CC1	HIV RNase H inh-1 90 | HIV RNase H inh-2 65
Cc1ccc(C)c(N2CCN(c3cc(C)nc4nnnn34)CC2)c1	none
COc1c(Cl)ccc(Cl)c1C(=O)OCC(=O)O	none
Cc1ccc(-n2c(SCC(=O)NCC3CCCO3)nnc2-c2ccoc2C)cc1 (centres undefined)	HIV RNase H inh-1 84 | HIV RNase H inh-2 inactive
Cc1nc(N2CCN(c3ccccc3)CC2)nc2c1C(=O)CC(C)C2 (centres undefined)	none
CCOC(=O)c1sc(=S)n(Cc2ccccc2)c1N	none
N#Cc1c(NC(=O)CSCC(=O)O)sc2c1CCCC2	none
COc1ccccc1C(=O)NCCN1CCN(C(=O)c2ccccc2OC)CC1	none
N#C/C(C(=O)c1ccccc1)=C1/SC=C(N)N1c1ccccc1	HIV RNase H inh-1 64.2
c1ccc(-n2ncc3c(N4CCN(c5ccccn5)CC4)nc(N4CCOCC4)nc32)cc1	none
Oc1ccccc1C(=S)N1CCCCCC1	none
CCC(C)(C)n1nnnc1C(c1ccc(O)c(OC)c1)N1CCN(c2nc3ccccc3s2)CC1 (centres undefined)	HIV RNase H inh-1 56 | HIV RNase H inh-2 inactive
COc1ccccc1NS(=O)(=O)c1cc(Cl)ccc1OC	none
N#Cc1ccc(-c2cccnc2)nc1SCC(=O)Nc1sc2c(c1C#N)CCC2	HIV RNase H inh-1 89.8 | HIV RNase H inh-2 inactive
COc1ccccc1NC(=O)c1cc(Sc2nncn2C)nc2ccccc12	none
Cc1ccc(S(=O)(=O)N2CCSC2c2ccco2)cc1 (centres undefined)	none
COc1ccccc1NC(=O)C(C)NS(=O)(=O)c1ccccc1 (centres undefined)	none
CCOC(=O)N1CCc2c(sc3c2C(=O)NC(c2ccccc2)N3)C1 (centres undefined)	none
CC1=C(C)C(=O)N(c2ccc(C(=O)O)cc2)C1=O	none
O=S(=O)(NC1CCCCC1)c1ccc(Cl)s1	none
CC1=C(C(=O)Nc2cccc(C)n2)C(c2ccc3c(c2)OCO3)C2=C(CC(c3ccco3)CC2=O)N1 (centres undefined)	none
C=CCNS(=O)(=O)c1ccc(OCC(=O)OC)cc1	none
CNC(=O)c1nnn(Cc2ccccc2)c1NC(=O)C(F)(F)F	none
Cc1ccc(CSc2nnc(-c3ccccn3)n2C)cc1	none
CN(C(=O)c1cccnc1)c1nnc(-c2cnccn2)s1	none
Cc1ccc(-c2nnn(CC(=O)Nc3cccc4c3CCCC4)n2)o1	HIV RNase H inh-1 70.7 | HIV RNase H inh-2 inactive
CN1CCc2c(sc3c2C(=O)NC(c2cccc(OC(=O)c4cccs4)c2)N3)C1 (centres undefined)	none
CCOC(=O)C1CCN(C(=O)c2sc3nc(-c4ccc(F)cc4)cn3c2C)CC1	none
Cc1cc(NC(=O)CN2CCc3ccccc3C2)nc2c1c(=O)oc1ccccc12	HIV RNase H inh-1 57.8 | HIV RNase H inh-2 inactive
COC(=O)c1ccccc1NC(=O)c1sc(N)nc1C	none
CCc1c(C)sc(NC(=O)CC#N)c1C#N	none
Cc1ccc(C)c(-n2c(N)c(C(N)=O)sc2=S)c1	none
COc1ccc(C2CC(=O)N3CN(Cc4ccco4)CSC3=C2C#N)cc1 (centres undefined)	none
COc1ccc(C(O)C(CC(=O)NCCCOC(C)C)C(=O)NCCCOC(C)C)cc1OC (centres undefined)	none
CCOC(=O)CSc1cc(=O)n(C)c2cc(Cl)ccc12	none
O=C1C(Cl)=C(N2CCOCC2)C(=O)N1CCc1ccccc1	none
COc1ccc(Cn2nnnc2C(c2cccs2)N2CCN(c3ccccc3)CC2)cc1 (centres undefined)	none
COC(=O)c1[nH]c2ccc(C)cc2c1NC(=O)CN1CCCc2ccccc21	none
Nn1c(SC/C=C/c2ccccc2)nnc1-c1ccccn1	none
Cc1ccc(/C=C/C2=Cc3c(sc(NC(=O)CSc4n[nH]c(N)n4)c3C#N)C(C)(C)C2)o1	HIV RNase H inh-1 96 | HIV RNase H inh-2 67
CCc1ccccc1N1CSC2=C(C#N)C(c3ccccc3F)CC(=O)N2C1 (centres undefined)	HIV RNase H inh-1 89 | HIV RNase H inh-2 59
COc1cc(/C=N/n2cnnc2)ccc1OC(=O)N(C)C	none
COc1ccccc1NC(=O)c1cc2ccc(O)cc2o/c1=N\O	none
c1ccc2c(c1)[nH]c1nc(SCCN3CCOCC3)nnc12	HIV RNase H inh-1 83 | HIV RNase H inh-2 inactive
CCN(CC)C(=O)Cn1nnc(-c2ccc(C)o2)n1	none
C=CCN(C(=O)CCC(=O)O)C1CC(=O)N(c2ccc(OCCC)cc2)C1=O (centres undefined)	none
CS(=O)(=O)N(CC(=O)NCc1ccncc1)Cc1ccc(Cl)cc1	none
Cc1nn(C)c(C)c1S(=O)(=O)N1CCCC(C(=O)NCC2COc3ccccc3O2)C1 (centres undefined)	none
COc1cc(OC)c(C2C(C#N)=C(N)OC3=C2C(=O)CC(C)C3)cc1OC (centres undefined)	none
O=C(Nc1ccc2c(c1)OCO2)C1CCN(Cc2cnn(-c3ccccc3)c2-n2cccc2)CC1	none
COc1ccc(OC)c(N2C(=O)CC(Cc3ccc(C)cc3)C2=O)c1 (centres undefined)	none
COc1ccc(C2C3=C(CCCC3=O)Nc3nc4ccccc4n32)c(OC)c1OC (centres undefined)	none
Cc1cnc(C(=O)Nc2ccc(F)c(F)c2)cn1	HIV RNase H inh-1 51 | HIV RNase H inh-2 inactive
CCN1CCN(c2nc(SC)nc3sc4c(c23)CC(C)(C)OC4)CC1	none
CCOc1cc(/C=N/n2cnnc2)ccc1O	none
N#CC1=C2SCN(Cc3ccco3)CN2C(=O)CC1c1ccc(Cl)cc1 (centres undefined)	HIV RNase H inh-1 54
COCCN1Cc2cccc(C(=O)Nc3ccc(C)c(C)c3)c2C1=O	none
CC1=C(C#N)c2nc(N)c(C#N)c(C)c2/C1=C\c1ccccc1	none
COc1cc(C2C3C(=O)N(Cc4ccccc4)C(=O)C3ON2c2ccccc2)cc(OC)c1O (centres undefined)	none
C=CCn1c(C)nc2c(c1=O)c1nc3ccccc3nc1n2-c1ccc(C)cc1	none
O=C(COC(=O)C1CCCCC1)Nc1ccc(N2CCCCC2)cc1	none
COC(=O)c1ccsc1NC(=O)C1=COCCO1	none
CCOC(=O)CN(C(=O)CSc1nnc(COc2ccc(OC)cc2)n1C)c1ccccc1	none
Cn1c(=O)n(C)c2cc(/C=N/n3cnnc3)ccc21	HIV RNase H inh-1 59 | HIV RNase H inh-2 inactive
COc1ccc(CNC(=O)c2c(O)c3cccc4c3n(c2=O)CCC4)cc1OC	none
CCOC(=O)C1CCN(S(=O)(=O)c2c(C)n[nH]c2C)CC1	none
Cn1c(=O)oc2cc(S(=O)(=O)Nc3ccc4c(c3)OCO4)ccc21	none
COc1ccc(Cl)cc1N1C(=O)C2CCCN2C1c1sccc1C (centres undefined)	none
CCNc1nc(Oc2ccccc2)nc(OC(C)C(=O)OCC)n1 (centres undefined)	none
COc1cc(CO)cc(Br)c1OCc1cccnc1	none
CN1CCN(c2ccc(Cl)cc2NS(=O)(=O)c2ccccc2Cl)CC1	none
Cc1cc(C)n(C(=O)CNC(=O)COc2ccccc2)n1	none
COC(=O)C(NC(=O)c1ccco1)(Nc1ccc(Br)cn1)C(F)(F)F (centres undefined)	none
COc1ccc(CNC(=O)c2ccc(=O)oc2)cc1OC	none
CC(C)Cn1c(Br)nc2c1c(=O)n(CCC#N)c(=O)n2C	none
O=C(c1ccco1)N1CCN(S(=O)(=O)Cc2ccc(Cl)cc2)CC1	none
